From PubChem BioAssay
gsp antagonist = qHTS for Antagonists of gsp, the Etiologic Mutation Responsible for Fibrous Dysplasia/McCune-Albright Syndrome: qHTS. gsp-mutant cells, cAMP HTRF, 30 min. Potency, µM (top dose mostly 76.9 µM), without a hit: at the highest dose activity change, negative = inhibition, most hits filed as inhibitors. 340,000 tested, 0.4% active. AID 624288, 2012; calls by dose curve; cell line not stated here;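 also: intracellular cAMP measured with PDE inhibitor Ro 20-1724 present during compound exposure; potency is read from the fitted curve at half-maximal effect; % is scaled to controls: 0 for no effect and ±100 for the full control effect; nearly all actives have a fitted effect of over 65% in size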
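HTRF cAMP measurement after 30 min RT detection following 30 min, 37C compound treatment alongside […] (added as 300 uM solution) in G418-selected cells seeded at 2000/well and grown 16–24 h.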
FBPA coupling cs = qHTS Assay for Inhibitors of Fructose-1,6-bisphosphate Aldolase from Giardia Lamblia: Coupling assay counterscreen | coupling enzyme system counterscreen, AmpLite Red fluorescence | activity change, negative = inhibition, % at 58.2 µM, hits read low | 290,000 tested, 0.67% active; in the data active = activity change below about -30%; also: % is scaled to controls: 0 for no effect and ±100 for the full control effect
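Coupling enzymes only (glyceraldehyde-3-phosphate) + compound, at 57.5 uM final, 10 min RT; add substrate/coupling/AmpLite Red mix, 20 min RT; fluorescence ex 525/em 598 nm. Actives flag coupling-system interference.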
RXFP1 antagonist = qHTS Assay for Antagonists of the Relaxin Receptor RXFP1. Relaxin receptor 1 (Homo sapiens), Q9HBX9. activity change, negative = inhibition, % at 57.5 µM. 350,000 tested, 0.59% active. HEK293-RXFP1, relaxin-stimulated cAMP HTRF, 30 min; stronger effect = lower value;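 active = activity change of -60% or lower, but not beyond a set lower limit; inconclusive = change between -60% and -40%, or beyond the set limit; inactive = change above -40%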; also: % is scaled to controls: 0 for no effect and ±100 for the full control effect
Target sequence (Q9HBX9 whole entry, looked up): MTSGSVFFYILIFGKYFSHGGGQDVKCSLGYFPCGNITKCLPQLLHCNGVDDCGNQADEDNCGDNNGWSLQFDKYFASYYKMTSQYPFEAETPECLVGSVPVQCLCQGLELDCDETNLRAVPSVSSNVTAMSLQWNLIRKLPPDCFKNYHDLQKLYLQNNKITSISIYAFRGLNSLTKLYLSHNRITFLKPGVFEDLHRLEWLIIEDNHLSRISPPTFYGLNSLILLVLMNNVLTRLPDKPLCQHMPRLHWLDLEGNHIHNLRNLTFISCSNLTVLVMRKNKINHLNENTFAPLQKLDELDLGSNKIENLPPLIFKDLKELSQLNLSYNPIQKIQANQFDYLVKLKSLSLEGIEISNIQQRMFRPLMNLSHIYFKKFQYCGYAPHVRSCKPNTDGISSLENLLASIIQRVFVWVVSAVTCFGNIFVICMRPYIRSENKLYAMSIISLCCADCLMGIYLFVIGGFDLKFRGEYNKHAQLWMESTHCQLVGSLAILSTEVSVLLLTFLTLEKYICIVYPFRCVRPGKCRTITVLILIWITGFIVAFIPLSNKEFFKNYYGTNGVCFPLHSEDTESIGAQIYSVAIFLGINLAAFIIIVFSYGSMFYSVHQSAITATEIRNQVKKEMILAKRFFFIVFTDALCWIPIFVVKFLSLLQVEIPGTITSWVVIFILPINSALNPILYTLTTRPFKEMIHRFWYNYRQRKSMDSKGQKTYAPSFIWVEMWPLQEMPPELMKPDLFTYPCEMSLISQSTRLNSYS
Giardia kill = Small Molecules that selectively kill Giardia lamblia: qHTS | activity change, % at 7.66 µM, hits read low | Giardia lamblia trophozoite viability | AID 540267, 2011 | 340,000 tested, 0.15% active; in the data active = activity change below about -80%; inconclusive = between about -30% and that limit;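 also: parasites exposed to compound for two days anaerobically before the ATP read; % is scaled to controls: 0 for no effect and ±100 for the full control effect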
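Giardia lamblia trophozoites (100 cells/well) were incubated with compounds for 48 h at 37 deg C under anaerobic conditions. Viability was read as ATP content by one-step luminescence after 15-30 min at room temperature.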
gsp ag = qHTS for Agonist of gsp, the Etiologic Mutation Responsible for Fibrous Dysplasia/McCune-Albright Syndrome: qHTS. 340,000 tested, 0.13% active. gsp mutant cells, cAMP HTRF, 30 min. Potency, µM (top dose mostly 76.9 µM), without a hit: at the highest dose activation (cAMP increase), actives largely listed as activators; active = well fitted activation curve with a large enough effect; inconclusive = small, poorly fitted or top-dose-only effect, or another doubt; inactive = no such curve, though single readings can be large or run the other way; cell line not stated here;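 also: phosphodiesterase inhibitor Ro 20-1724 added with compounds to block cAMP breakdown; potency is read from the fitted curve at half-maximal effect; nearly all actives have a fitted effect of over 60% in size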
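Cells in DMEM/10% FBS with G418 were pretreated with compounds in DMSO plus […] (300 uM stock) for 30 min at 37C. cAMP was measured by HTRF (cAMP-d2 plus anti-cAMP antibody-K) after 30 min at room temperature.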
RXFP1 agonist = qHTS Assay for Agonists of the Relaxin Receptor RXFP1. AID 2676, 2010. HEK293T-RXFP1 cAMP TR-FRET, 30 min; response scale: percent of porcine relaxin response, buffer zero. Potency, µM (top dose mostly 57.5 µM), inactives show top-dose activation, hits mostly activators. 370,000 tested, 0.3% active. Relaxin receptor 1 (Homo sapiens), Q9HBX9; active = well fitted activation curve with a large enough effect; inconclusive = small, poorly fitted or top-dose-only effect; also: potency is read from the fitted curve at half-maximal effect; % is scaled to controls: 0 for no effect and ±100 for the full control effect; nearly all actives have a fitted effect of over 60% in size
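Agonist response is measured as cAMP accumulation in an RXFP1-transfected HEK293T line under PDE4 inhibition. Values are scaled between buffer-only and 29 nM porcine relaxin, and EC50s come from standard Hill equation fits.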
* = called active by the depositor; ? = inconclusive; · = no result given; ! = repeats disagree; [ ] = remark or other dose. Shown are actives, neighbours in structure and some others; about 1.6% of the full set was active somewhere.

SMILES	gsp antagonist	FBPA coupling cs	RXFP1 antagonist	Giardia kill	gsp ag	RXFP1 agonist
Cc1ccc(C)c(S(=O)(=O)c2nnn3c2nc(N2CCN(C)CC2)c2sccc23)c1	·	·	-13.6	·	·	?
Cc1ccc(-n2c(O)c(/C=N/Nc3ccccc3)c(=O)[nH]c2=O)cc1C	-1.5%	-0.3	-70.4*	5.7	?	0.0%
CCN(CC)c1ccc(C=C2C(=O)NC(=S)NC2=O)cc1	-25.3%	-26.1	?	-4.8	-84.5%	1.8%
O=C(O)CC1OCC=C2CN3CCC45C6=CC(=O)C(=O)C([N+](=O)[O-])=C6NC4C1C2CC35 (stereo not drawn)	3.5%	-92.5*	-3.8	8.9	18.4%	-2.7%
COc1cc(CC(C)N)c(OC)cc1Br (stereo not drawn)	·	·	15.2	·	·	·
COc1ccc(N/N=C/c2c(O)n(-c3ccc(C)c(C)c3)c(=O)[nH]c2=O)cc1	-8.2%	1.1	-14.0	18.5	-46.1%	0.0%
C[C@]12CCC(=O)C=C1CCC1C2CC[C@@]2(C)C1CC[C@]2(C)O (stereo partly drawn)	-1.5%	·	-2.3	-3.9	2.4%	·
C[C@]12C/C(=C/O)C(=O)C[C@@H]1CC[C@@H]1[C@@H]2CC[C@@]2(C)[C@H]1CC[C@]2(C)O	·	·	-99.1*	·	·	·
O=[N+]([O-])/N=C1\NCCN1Cc1ccc(Cl)nc1	·	·	5.6	·	·	·
Cc1ccccc1[N+](=O)[O-]	7.1%	·	·	5.1	·	0.0%
Cn1nc(-c2ccccc2)nc2c(=O)n(C)c(=O)nc1-2	·	·	·	-89.4*	·	·
CCN(CC)C(=O)N[C@@H]1C=C2c3cccc4[nH]cc(c34)C[C@@H]2N(C)C1	·	·	-16.4	·	·	·
O=C(Oc1ccccc1)N1CCC[C@@]2(CCN(C(c3ccccc3)c3ccccc3)C2)C1	·	-33.8*	·	·	·	·
CC1Oc2cc3c(-c4c(O)cc(O)c5c(O)c6c(cc45)OC(C)C(C)C6=O)c(O)cc(O)c3c(O)c2C(=O)C1C (stereo not drawn)	-19.3%	-17.8	·	-82.4*	·	1.8%
CNC(=O)Oc1ccc(-c2cn3cc(C)ccc3n2)cc1	8.0%	-19.4	-2.2	-108.2*	14.7%	0.7%
Nn1c(COc2ccc(Cl)cc2)n[nH]c1=S	-0.8%	0.8	-26.7	8.9	-36.4%	-1.7%
Cc1cc([N+](=O)[O-])c2ccccc2[n+]1[O-]	-16.7%	-11.7	-8.3	-88.5*	-17.2%	-0.4%
CCC(CC)(CNC(=O)CCCO)c1cccc(OC)c1	·	·	-5.2	·	·	·
CCN(CCO)c1ccc(N=Cc2c(O)n(C)c(=S)[nH]c2=O)cc1	-18.9%	-46.6*	-35.9	-12.7	27.4%	1.3%
FC(F)(F)c1ccc2c(c1)ncn2C1CCN(Cc2nnnn2C2CCCCC2)CC1	-6.5%	-5.0	-74.2*	6.3	28.4%	-0.5%
CC(C)CN(CC(C)C)c1ccc(C=C2C(=O)NC(=S)NC2=O)cc1[N+](=O)[O-]	?	-18.8	-63.2*	-2.3	-40.7%	-0.2%
Cc1nc2c(=O)n(C)c(=O)nc-2n(C)n1	0.1%	-1.9	15.6	-107.3*	-12.0%	0.2%
CCOC(=O)C1(CCc2ccccc2)CCN(Cc2cccc3cnccc23)CC1	-21.8%	-0.5	-83.2*	-24.4	0.8%[15.4 µM]	-3.1%
C[C@]12CC[C@H]3[C@@H](CC[C@@]45O[C@H]4C(O)=C(C#N)C[C@]35C)[C@H]1CC[C@H]2O	·	·	-22.3	·	·	·
COC[C@@H](NC(C)=O)C(=O)NCc1ccccc1	·	·	13.8	·	·	·
SMILES	gsp antagonist	FBPA coupling cs	RXFP1 antagonist	Giardia kill	gsp ag	RXFP1 agonist
CCOC(=O)c1c(NS(=O)(=O)c2ccccc2)n(CCCOC)c2nc3ccccc3nc12	4.1%	-39.1*	1.0	9.5	?	?
CC(C)CNC(=O)c1c(N)n(Cc2ccc3c(c2)OCO3)c2nc3ccccc3nc12	3.6%	-50.6*	-15.0	-14.6	3.8%	1.8%
COC(=O)C1C=C2c3cccc4[nH]cc(c34)CC2N(C)C1 (stereo not drawn)	·	-34.1*	·	·	·	-1.7%
CC(C)=CC1C(C(=O)OCN2C(=O)C3=C(CCCC3)C2=O)C1(C)C (stereo not drawn)	·	·	-94.6*	·	·	·
CCOC(=O)C1(CCc2ccccc2)CCN(Cc2cccc3c2OCO3)CC1	-11.7%	-6.2	?	-9.5	-23.7%	-0.7%
CC(C)CC1C(=O)N(Cc2cn(CC3CCCCC3)nn2)CCS(=O)(=O)N1Cc1ccc(-c2ccc(F)nc2)cc1 (stereo not drawn)	·	·	1.5	·	-41.2%	·
CNC(=O)Oc1cccc(-c2cn3cc(Cl)ccc3n2)c1	-6.1%	-8.2	-5.7	?	-17.4%[15.4 µM]	5.3%
CN(C)CCC=C1c2ccccc2CCc2ccccc21	20µM*	-13.2	-14.9	4.5	·	1.8%
CCC(CO)NC(=O)C1C=C2c3cccc4[nH]cc(c34)CC2N(C)C1 (stereo not drawn)	-4.7%	-21.1	·	5.3	·	4.2%
CCC1CC2CC3c4[nH]c5ccc(OC)cc5c4CCN(C2)C13 (stereo not drawn)	·	·	-30.8	·	·	·
Cc1cc2c(cc(C(=O)N3CCC(C(=O)NC4CCCC4)CC3)n2Cc2c(F)cccc2Cl)o1	35.5µM*	2.3	0.6	7.1	-45.7%	0.1%
N[C@@H](Cc1ccc(Oc2cc(I)c(O)c(I)c2)c(I)c1)C(=O)O	·	·	-32.3	·	·	·
CC(C)CCNC(=O)c1c(N)n(Cc2ccc3c(c2)OCO3)c2nc3ccccc3nc12	4.8%	-33.3*	10.1	-5.0	-32.0%	5.9%
CC[C@@H](CO)NC(=O)[C@@H]1C=C2c3cccc4c3c(cn4C)C[C@H]2N(C)C1	-35.4%	-56.4*!	-16.6	29.3	·	5.7%
O=[N+]([O-])c1ccc(-c2ccccc2)c([As](=O)(O)O)c1	-8.5%	-3.4	1.4	-81.9*	23.7%	3.4%
C=CCC1(C(C)CC)C(=O)NC(=O)NC1=O (stereo not drawn)	·	·	-23.0	·	·	·
NNc1n[nH]c(=S)n1N	5.8%	-62.1*	-5.9	-20.0	-16.7%	-0.3%
Cc1ccc2c(C)c3ccc4ccccc4c3c[n+]2c1	50.1µM*	·	-24.8	23.1	?	·
COc1cc(CC#N)cc(OC)c1OC	·	·	-4.8	·	·	·
CCN(CC)c1ccc(N=Cc2c(O)n(Cc3ccco3)c(=O)[nH]c2=O)cc1	5.2%	-1.1	-19.3	-28.1	2.4%[15.4 µM]	-1.5%
